Data reported in PubChem BioAssay (EPA / NIEHS).
The source made the active and inactive calls. The calls were made as follows: active = hit-call score of the fitted dose curve at least 0.9, where 1 is the maximum; inactive = score below 0.9.

Experiment: CCTE_Mundy_HCI_Cortical_Synap_Neur_Matur_SynapseCount: CCTE's Synaptogenesis and Neurite Maturation Assay in rat cortical cells for Synapse Count, Mundy Lab (AID 2284218)
Summary of the method: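 Read-out: synapse number per neuron, automated high-content imaging of fixed cells immunostained for MAP2 and synaptophysin plus Hoechst nuclei. Rat primary cortical cultures, AraC at DIV 5, chemical dosing DIV 7–12. Positive-direction fit relative to DMSO.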

| SMILES | AC50 | outcome |
| --- | --- | --- |
| BrC1CC(Br)CC(Br)CC(Br)CC(Br)CC(Br)C1 (stereo unspecified) | 3.61 µM (active) |  |
| CC(CNC(=S)[S-])NC(=S)[S-].[Zn+2] (stereo unspecified) | 50 µM (active) |  |
| CC(=O)N[C@@H](CC(=O)O)C(=O)O |  | inactive |
| CC(C)c1nn(C(=O)NC(C)(C)C)c(=O)n1N |  | inactive |
| Cc1[nH]n(C)c(=O)c1C(=O)c1ccc(C(F)(F)F)cc1S(C)(=O)=O |  | inactive |
| F |  | inactive |
| [O]=[V]([OH])([OH])[OH] | 15.4 µM (active) |  |
| CCCCCC(C)(CC)C(=O)NC (stereo unspecified) |  | inactive |
| C[C@@H]1CCO[C@H]2Cn3cc(C(=O)NCc4ccc(F)cc4F)c(=O)c(O)c3C(=O)N12 | 3.05 µM (active) |  |
| CN(C)CCCn1cc(C2=C(c3c[nH]c4ccccc34)C(=O)NC2=O)c2ccccc21 |  | inactive |
| CCCCCC=C(C)C(CC)CCO (stereo unspecified) |  | inactive |
| CCc1ccccc1 |  | inactive |
| C[C@@H]1CC[C@@H](C(C)(C)O)[C@H](O)C1 |  | inactive |
| CC(C)O |  | inactive |

Experiment: CCTE_Mundy_HCI_Cortical_Synap_Neur_Matur_NeuriteCount: CCTE's Synaptogenesis and Neurite Maturation Assay in rat cortical cells for Neurite Count, Mundy Lab (AID 2284222);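 as to outcome: exposure from day 7 to day 12 in vitro with readout at day 12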
Summary of the method: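 Rat primary cortical cells; AraC added at DIV 5, chemicals dosed with media change at DIV 7 through DIV 12. MAP2/synaptophysin/Hoechst immunostaining, high-content imaging of neurite number; fitted relative to DMSO.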

| SMILES | AC50 | outcome |
| --- | --- | --- |
| BrC1CC(Br)CC(Br)CC(Br)CC(Br)CC(Br)C1 (stereo unspecified) | 4.27 µM (active) |  |
| CC(CNC(=S)[S-])NC(=S)[S-].[Zn+2] (stereo unspecified) | 76.9 µM (active) |  |
| CC(=O)N[C@@H](CC(=O)O)C(=O)O |  | inactive |
| CC(C)c1nn(C(=O)NC(C)(C)C)c(=O)n1N |  | inactive |
| Cc1[nH]n(C)c(=O)c1C(=O)c1ccc(C(F)(F)F)cc1S(C)(=O)=O |  | inactive |
| F |  | inactive |
| [O]=[V]([OH])([OH])[OH] | 78.5 µM (active) |  |
| CCCCCC(C)(CC)C(=O)NC (stereo unspecified) |  | inactive |
| C[C@@H]1CCO[C@H]2Cn3cc(C(=O)NCc4ccc(F)cc4F)c(=O)c(O)c3C(=O)N12 |  | inactive |
| CCCCCC=C(C)C(CC)CCO (stereo unspecified) |  | inactive |
| CCc1ccccc1 |  | inactive |
| C[C@@H]1CC[C@@H](C(C)(C)O)[C@H](O)C1 |  | inactive |
| CC(C)O |  | inactive |

Experiment: CCTE_Mundy_HCI_Cortical_Synap_Neur_Matur_CellBodySpotCount: CCTE's Synaptogenesis and Neurite Maturation Assay in rat cortical cells for Cell Body Spot Count, Mundy Lab (AID 2284223)
Summary of the method: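 Read-out: cell body-associated synaptophysin puncta per neuron, imaged after MAP2, synaptophysin and Hoechst staining. Rat cortical cells, AraC DIV 5, chemical dosing DIV 7, fixation DIV 12. Activity fitted in positive direction relative to DMSO baseline.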

| SMILES | AC50 | outcome |
| --- | --- | --- |
| BrC1CC(Br)CC(Br)CC(Br)CC(Br)CC(Br)C1 (stereo unspecified) | 3.8 µM (active) |  |
| CC(CNC(=S)[S-])NC(=S)[S-].[Zn+2] (stereo unspecified) |  | inactive |
| CC(=O)N[C@@H](CC(=O)O)C(=O)O |  | inactive |
| CC(C)c1nn(C(=O)NC(C)(C)C)c(=O)n1N |  | inactive |
| Cc1[nH]n(C)c(=O)c1C(=O)c1ccc(C(F)(F)F)cc1S(C)(=O)=O |  | inactive |
| F |  | inactive |
| [O]=[V]([OH])([OH])[OH] | 44.3 µM (active) |  |
| CCCCCC(C)(CC)C(=O)NC (stereo unspecified) |  | inactive |
| C[C@@H]1CCO[C@H]2Cn3cc(C(=O)NCc4ccc(F)cc4F)c(=O)c(O)c3C(=O)N12 |  | inactive |
| CN(C)CCCn1cc(C2=C(c3c[nH]c4ccccc34)C(=O)NC2=O)c2ccccc21 |  | inactive |
| CCCCCC=C(C)C(CC)CCO (stereo unspecified) |  | inactive |
| CCc1ccccc1 |  | inactive |
| C[C@@H]1CC[C@@H](C(C)(C)O)[C@H](O)C1 |  | inactive |
| CC(C)O |  | inactive |
